This is an account of results in PubChem BioAssay AID504843 (Broad Institute, 2011).

Hit rate of the full screen: of about 1,200 compounds, about 360 (30%) were called active. The rule behind the calls is not given here. Only a sample is shown. Entries with a potency or affinity are not part of this list.

A short description of the assay: antibacterial activity by ATP level – BacTiter-Glo luminescence, cherry-picked samples, counter-screen, dose response (AID 504843).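 Note: growth measured after 8 h incubation at 30 °C.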 The following applies: bacterial growth; series mostly up to 15 µM. (The purpose of a counterscreen is to sort out artefacts and off-target activity.)
In the case of `O=C(CCCc1nc2ccccc2s1)NC1CCOC1=O` (stereo not drawn), the outcome was inactive.

Regarding `Cc1cccc(CS(=O)(=O)c2ncc(Cl)c(C(=O)Nc3nnc(C(C)C)s3)n2)c1`, the compound was classed as inactive.

Consider `Cc1cccc(NC(=O)CN(c2ccc(F)cc2)S(C)(=O)=O)c1`, for which the compound was classed as inactive.

Consider `O=C(C[C@H]1C[C@H](C(=O)N2CCOCC2)[C@@]2(CCC3CCCC3)c3[nH]c4cc(-c5ccco5)ccc4c3CCN2C1=O)NCCCn1ccnc1`, for which the compound was called inactive.

Consider `CC(=O)Nc1ccc(/C=N/N2CCCCC2)cc1`, for which the compound was classed as inactive.

Turning to `Cc1ccc(/C=C2/C(=N)N3N=C(CC(=O)N4CCCC4)SC3=NC2=O)o1`, the compound was called inactive.

On to `C=CCN1C(=O)c2ccc(C(=O)N3CCC(C(N)=O)CC3)cc2C1=O`, for which the compound was called inactive.

As to `CC(NC(=O)c1ccc([N+](=O)[O-])o1)C12CC3CC(CC(C3)C1)C2` (stereo not drawn), the result was inactive.

Regarding `CC(C)N1CCc2c(sc(NC(=O)c3ccc(S(=O)(=O)N4CCc5ccccc54)cc3)c2C(N)=O)C1`, the outcome was inactive.

Regarding `Cc1ccc2nc(C(=O)O)c(C(=O)O)nc2c1`, the compound was called inactive.

As to `NC(=O)Cn1c(-c2nonc2N)nc2ccccc21`, the result was inactive.

For the compound `CC(C)c1nn2c(=O)cc(CSc3ccccc3NC(=O)c3ccccc3F)nc2s1`, the result was inactive.

Turning to `CC(=O)c1ccc(NC(=O)CSc2nnc(C3CC3)n2C2CC2)cc1`, the outcome was inactive.

As for `COc1ccc(-n2c(Cc3cccn3C)nnc2SCC(=O)NCc2ccc(F)cc2)cc1`, the call was inactive.

Turning to `Cc1ccc2cc(CCNC(=O)C(=O)c3c(C)[nH]c4ccccc34)c(=O)[nH]c2c1`, the result was inactive.

On to `O=C(Nc1ccc(F)cc1)Nc1cc(S(=O)(=O)N2CCOCC2)ccc1N1CCCC1`, for which the compound was classed as inactive.

Take `O=C(/C=C/c1ccccc1)Nc1cc(S(=O)(=O)N2CCOCC2)ccc1N1CCCC1`: the outcome was inactive.

On to `CC(Sc1ccsc1[N+](=O)[O-])C(=O)N1CCN(c2ccccn2)CC1` (stereo not drawn), for which the result was inactive.

For the compound `Nc1ccn(CC(=O)N2CCN(c3ccccn3)CC2)c(=O)n1`, the call was inactive.

Consider `COC(CNc1ncnc2sc(-c3ccccc3)cc12)OC`, for which the outcome was inactive.

As for `O=C(CSc1nnc(-c2cccnc2)o1)Nc1ccc(Cl)cc1`, the compound was called inactive.

In the case of `Cc1cccc(-c2nnc(-c3cccc(NC(=O)Cc4cccs4)c3)o2)c1`, the compound was classed as inactive.

Take `CSc1cccc(NC(=O)CN(C)S(=O)(=O)c2cnc[nH]2)c1`: the outcome was inactive.

As for `CC1CCN(C(=O)c2[nH]cnc2C(=O)N[C@@H](C)C(=O)OC(C)(C)C)CC1`, the call was inactive.

As to `C[C@H](NC(=O)c1nc[nH]c1C(=O)NCCCCCNC(=O)OC(C)(C)C)c1ccccc1`, the compound was called inactive.

On to `CCCCCCCN(c1ccccc1)[C@@H]1C[C@H]2CCCC(=O)N3CC[C@@H](C1)[C@@H]23`, for which the call was inactive.

With `CCOC(=O)c1c(C)[nH]c(C(=O)N(C)Cc2cccc(OC)c2OC)c1C`, the compound was classed as inactive.

As for `O=C1CN2C(=Nc3ccc(Br)cc3C2c2ccccc2)CCN1` (stereo not drawn), the outcome was inactive.

For the compound `CC[C@H]1OC(=O)[C@H](C)[C@@H](O[C@H]2C[C@@](C)(OC)[C@@H](O)[C@H](C)O2)[C@H](C)[C@@H](O[C@@H]2O[C@H](C)C[C@H](N(C)C)[C@H]2O)[C@](C)(O)C[C@@H](C)CN(C)[C@H](C)[C@@H](O)[C@]1(C)O`, the compound was classed as inactive.

In the case of `O=[N+]([O-])c1ccc(/C=N/n2c(CO)nc3ccccc32)s1`, the compound was called inactive.

For the compound `Cc1nn(-c2ccccc2)c2nc3c(cc12)C(=O)CCC3`, the result was inactive.

Take `O=C(CN1CCC(n2nnc3cc(F)ccc32)CC1)NCc1ccco1`: the outcome was inactive.

Regarding `Nc1nc2n(n1)C(c1cccc(Br)c1)CC(c1ccccc1)N2` (stereo not drawn), the compound was called inactive.

For the compound `Nc1ccccc1S(=O)(=O)NC1=NCCCCC1`, the compound was called inactive.

On to `CCOc1ccc(-c2c(C(=O)N/N=C/c3c[nH]c4ccccc34)nnn2-c2nonc2N)cc1`, for which the compound was classed as inactive.

Regarding `Cc1ccc(NC(=O)NCc2ccccn2)cc1Cl`, the compound was classed as inactive.

With `Cc1ccc(NC(=O)c2ncn(CCCNCc3ccccn3)n2)cc1C`, the compound was called inactive.

On to `COc1ccc(CN2CCN(C(=O)C3CCC(CNS(=O)(=O)c4ccccc4)CC3)CC2)c(OC)c1OC` (stereo not drawn), for which the result was inactive.

On to `Cc1nc2ncnn2c(C)c1CCC(=O)N1CCCCC1`, for which the outcome was inactive.

Take `COc1ccc(Nc2cc(C)nc3nc(C)nn23)c(OC)c1`: the outcome was inactive.

On to `O=C(Cn1cc([N+](=O)[O-])cn1)N1CCN(c2ccccc2)CC1`, for which the result was inactive.

As to `CSc1ccc(NC(=O)N2CCN(c3nc4ccccc4s3)CC2)cc1`, the call was inactive.

`COCCC1CCCCN1C(=O)c1cccc(OC2CCN(S(C)(=O)=O)CC2)c1` (stereo not drawn): the result was inactive.

For `CCN1CCN(CCCNc2ncnc3nc[nH]c23)CC1`, the compound was classed as inactive.

Consider `C1=C(CCNc2ncnc3c2cnn3-c2ccccc2)CCCC1`, for which the result was inactive.

For the compound `COc1ccc(-c2c(-c3cc(OC)cc(OC)c3)n(C)c3ccc(-c4ccc(S(N)(=O)=O)cc4)cc23)cc1`, the outcome was inactive.

With `CC(C)c1ccc(C(=O)CN2C(=O)NC3(CCc4ccccc43)C2=O)cc1` (stereo not drawn), the result was inactive.

Consider `Cc1nc(Cl)c(C(=O)NCc2ccccc2)c(C)c1Cl`, for which the outcome was inactive.

As for `C#CCOCCOCCOCCNc1nc(N2CCN(C(=O)Cn3cc(CC(C)O)nn3)CC2)nc(N2CCN(C(=O)[C@H](CCCCN)n3cc(CCCC)nn3)CC2)n1` (stereo partly drawn), the compound was called inactive.

Consider `O=C(C1CCCO1)N1CCN(c2c3c(nc4cc(-c5ccc(F)cc5)nn24)CCC3)CC1` (stereo not drawn), for which the outcome was inactive.

As to `Nc1nc(CN2CCCCC2)cs1`, the call was inactive.

For the compound `O=C(NCc1ccccc1)C(=O)NCC1OCCN1S(=O)(=O)c1ccc([N+](=O)[O-])cc1` (stereo not drawn), the compound was classed as inactive.

As for `Nc1nc(NCC2CCCO2)nc(Nc2cccc(Cl)c2)c1[N+](=O)[O-]` (stereo not drawn), the compound was called inactive.

For the compound `COC(=O)c1ccc(Cl)cc1NC(=O)/C=C/c1ccc(C)o1`, the outcome was inactive.

As for `CC(NC(=O)c1ccc([N+](=O)[O-])cc1[N+](=O)[O-])c1ccc(-c2ccccc2)cc1` (stereo not drawn), the compound was classed as inactive.

For the compound `O=C(Nc1ccc(F)cc1)C1CC(=O)N(Cc2ccco2)C1` (stereo not drawn), the call was inactive.

With `O=C(Cn1nc(C(F)(F)F)c2c1CCCC2)NCc1ccco1`, the compound was called inactive.

For `CN(Cc1cn[nH]c1-c1ccc(-c2ccccc2)cc1)CC1CCOCC1`, the outcome was inactive.

In the case of `COc1ccc2c(c1)c1c3n2CCN(C)C3=NCC1`, the call was inactive.

With `CC(C)C(C(=O)NC1CCCC1)N(CC1CCCO1)C(=O)CNS(=O)(=O)c1ccccc1` (stereo not drawn), the compound was classed as inactive.

`CCCCC(=O)N(c1ccc(C)c(C)c1)C1C=CS(=O)(=O)C1` (stereo not drawn): the compound was classed as inactive.

With `COc1ccccc1N(CC(=O)NC1CCCC1)C(=O)c1csnn1`, the compound was called inactive.

For `COc1cc(CNc2ccc3[nH]c(=O)[nH]c3c2)ccc1OCC(=O)NC(C)(C)C`, the compound was classed as inactive.
